This note sets out measurements from PubChem BioAssay (EPA / NIEHS).

Activity calls are given as the source filed them. Rule for the calls: active = hit-call score of the fitted dose curve at least 0.9, where 1 is the maximum; inactive = score below 0.9.

The nature of the assay: CCTE_Harrill_HTTr_Apoptosis_MCF7: CCTE's 6-hour Apoptosis Assessment for the High-Throughput Transcriptomics (HTTr) Platform, in MCF-7 cells cultured in DMEM + 10% fetal bovine serum, Harrill Lab (AID 2284011). The source says:
This is a cell-based assay that evaluates apoptosis using high content imaging to evaluate activation of caspase-3/7 using the CellEvent Caspase 3/7 Green detection reagent in 384-well format.One of seven assay components measured from the CCTE_Harrill_HTTr_Apoptosis assay. This was part of a full screening experiment. This is a cell-based assay that evaluates apoptosis in MCF-7 cells cultured in DMEM + 10% fetal bovine serum. High content imaging is used to evaluate activation of caspase-3/7 using the CellEvent Caspase 3/7 Green detection reagent. Measurements are taken at 6 hours after chemical dosing in 384-well format.The assay component endpoint CCTE_Harrill_HTTr_Apoptosis_MCF7 was analyzed with bidirectional fitting relation to DMSO as the negative control and baseline of activity. Using a type of viability reporter, gain-of-signal activity can be used to evaluate activation of caspase-3/7 using the CellEvent Caspase 3/7 Green detection reagent to understand changes in apoptosis. To generalize the intended target to other relatable targets, this assay endpoint is annotated to cell cycle, where the subfamily is apoptosis.
Chemicals were tested in MCF7 cells in an eight point dilution series with a six hour exposure duration.
Take `Nc1ccc(N=Nc2ccc(-c3ccc(N=Nc4c(S(=O)(=O)O)cc5cc(S(=O)(=O)O)c(N=Nc6ccccc6)c(O)c5c4N)cc3)cc2)c(N)c1`: the outcome was inactive.

As to `CC(C)(c1ccccc1)c1ccc(O)c(C(C)(C)c2ccccc2)c1`, the result was inactive.

With `O=C(O)C(F)(F)C(F)(F)C(F)(F)C(F)(F)C(F)(F)C(F)(F)C(F)(F)C(F)(F)C(F)(F)C(F)(F)F`, the outcome was inactive.

On to `Nc1cccc2ccccc12`, for which the outcome was inactive.

With `[O-][Cl+2]([O-])O`, the outcome was inactive.

`O=Cc1cccc(Oc2ccccc2)c1`: the outcome was inactive.

As to `O=S(=O)(c1ccc(Cl)cc1)c1ccc(Cl)cc1`, the outcome was inactive.

In the case of `C[C@@H]1C[C@@H]([C@H](O)CC2CC(=O)NC(=O)C2)C(=O)[C@@H](C)C1`, the outcome was inactive.

Broadly, the AC50 is the midpoint of the concentration-response curve, whichever way the signal moves. Take `CCN1CCC2(CC1)COc1cc3c(cc12)N(C(=O)c1ccc(-c2ccc(-c4nnc(C)o4)cc2C)cc1)CC3`: the AC50 is 60.3 µM (active).

For the molecule `C[C@@H](Oc1ccc(Cl)cc1Cl)C(=O)O`, the outcome was inactive.

Turning to `CN(C)N=O`, the outcome was inactive.

In the case of `ClCCBr`, the outcome was inactive.

Take `CCC(=O)c1ccccc1`: the result was inactive.

Regarding `CCC(C)(C)c1ccc(O)c(C(C)(C)CC)c1`, the result was inactive.

On to `C=C(C)C(=O)[O][Sn]([CH2]CCC)([CH2]CCC)[CH2]CCC`, for which the AC50 was 11 µM (active).

For the molecule `COc1cc2c(cc1OC)[C@@]13CCN4CC5=CCO[C@H]6CC(=O)N2[C@H]1[C@H]6[C@H]5C[C@H]43`, the outcome was inactive.

For the molecule `CCC(=O)C(CC(C)N(C)C)(c1ccccc1)c1ccccc1` (stereo not given), the outcome was inactive.

Consider `CN(CCCC(=O)c1cccnc1)N=O`, for which the result was inactive.

`COC(=O)Cc1ccccc1`: the outcome was inactive.

Consider `CCCCCCCCc1ccc(O)cc1`, for which the outcome was inactive.

For the molecule `CC(C)OC(=O)Nc1ccccc1`, the result was inactive.

On to `CCCCOCCOC(C)=O`, for which the result was inactive.

In the case of `CCCCCCCCCl`, the result was inactive.

As for `CC(C)C1CCC(Cc2ccc(Cl)cc2)C1(O)Cn1cncn1` (stereo not given), the result was inactive.

Take `COC[C@H](C)N(C(=O)CCl)c1c(C)csc1C`: the result was inactive.

Regarding `O=c1[nH]c(=O)[nH]c(=O)[nH]1`, the outcome was inactive.

In the case of `O=CC=O`, the outcome was inactive.

Turning to `CCc1ccccc1C`, the result was inactive.

Take `P.[In]`: the outcome was inactive.

For the molecule `Oc1c(I)cc(I)cc1I`, the outcome was inactive.

Regarding `CCNc1nc(NC(C)(C)C)nc(SC)n1`, the result was inactive.

With `O=[N+]([O-])c1ccc(O)c([N+](=O)[O-])c1`, the outcome was inactive.

Take `O=C1C2(Cl)C3(Cl)C4(Cl)C(Cl)(Cl)C5(Cl)C3(Cl)C1(Cl)C5(Cl)C24Cl` (stereo not given): the result was inactive.

Regarding `COP(=S)(OC)Oc1ccc(Sc2ccc(OP(=S)(OC)OC)cc2)cc1`, the result was inactive.

With `CC1(C)CCC(Cc2ccc(Cl)cc2)C1(O)Cn1cncn1` (stereo not given), the result was inactive.

`CC1(C)Cc2cccc(O)c2O1`: the outcome was inactive.

For `O=[N+]([O-])c1ccc2c3c(cccc13)CC2`, the result was inactive.

Regarding `Clc1ccc(COC(Cn2ccnc2)c2ccc(Cl)cc2Cl)cc1` (stereo not given), the result was inactive.

On to `Cc1ccc(N)cc1Cl`, for which the outcome was inactive.

Turning to `CC(=O)OC(c1ccccc1)C(Cl)(Cl)Cl` (stereo not given), the outcome was inactive.
